The test system of the assay is HL-60(TB) leukemia. The experiment in a line: NCI-60 one-dose screen, 48 h (100 = growth as untreated, 0 = no growth, -100 = all killed). The note with it: 10 µM unless noted.

This is part of a sample that, as a whole, favours compounds with a hit. Of some 83,000 tested, about 20% had one in any assay.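 Results are percent growth after 48 hours of single-concentration exposure. 100 means growth as in untreated cells, lower positive values show inhibition; negative values down to -100 show cell death.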 Unmarked numbers belong to inactive results. The source made the active and inactive calls. How the source made its calls: active means growth percent below 10; inactive means the rest.

With `O=[N+]([O-])c1cccc(-c2nc(-c3ccc(Cl)cc3Cl)cn2-c2ccccc2)c1`, the growth is 35.3%.

In the case of `CC(=O)n1nc(C(=O)OC(C)(C)C)c2cc(F)c(F)cc21`, the growth was 103%.

With `CCN(CC)Cc1cc(Nc2c3ccccc3nc3cc(Cl)ccc23)ccc1O`, the growth was -37.5% (active).

In the case of `O=C(O)COc1ccc2c(=O)c3sc4c(=O)c5ccccc5c(=O)c4c3c(=O)c2c1`, the growth was 42.7%.

As to `C[C@@H]1CC[C@H]2[C@@H](C)C(O)O[C@@H]3O[C@]4(C)CC[C@@H]1[C@]32OO4` (stereo partly specified), the growth is -24.4% (active).

In the case of `O=C(O)c1ccc2c(c1)C(=O)N(Cc1ccccc1)C2=O`, the growth was 93.1%.

As to `Clc1ccc(-c2cnc3c(-c4ccnc(N5CCNCC5)c4)cnn3c2)cc1`, the growth was -33.7% (active).

For `N#CC(C#N)=C(C#N)c1c[nH]c2ccccc12`, the growth was 72.9%.

For the molecule `O=C1C(Cl)=C(NCCCCCCNC2=C(Cl)C(=O)c3ccccc3C2=O)C(=O)c2ccccc21`, the growth is 55.7%.

For the molecule `Nc1nc(N)c(N=Nc2ccccc2)c(-c2ccccc2)n1`, the growth is 71.4%.

As for `CCOC(=O)COc1c(C)cc(SSc2cc(C)c(OCC(=O)OCC)c(C)c2)cc1C`, the growth was 88.5%.

Regarding `Nc1ncc(-c2cnn(C3CCNCC3)c2)cc1-c1nc2cc(Cl)ccc2o1`, the growth is -71.3% (active).

For the molecule `COc1ccc(N(C)c2nc(Cl)nc3ccn(C)c23)cc1`, the growth was -35.3% (active).

For the molecule `COc1ccc(/C=C(\c2cc(OC)c(OC)c(OC)c2)c2nnc(-c3cccs3)o2)cc1`, the growth is 92%.

For `O=C(c1c[nH]c2ccccc12)C(Sc1nc2ccccc2c(=O)[nH]1)c1ccccc1` (stereo unspecified), the growth was 93.1%.

For the molecule `COc1ccc2nc(Cl)c(Cn3nnc(Cc4ccccc4)n3)cc2c1`, the growth is 56.6%.

For `CCc1ccc(Oc2c(-c3ccc(OCc4ccc(Cl)cc4)cc3O)nn(C)c2C(F)(F)F)cc1`, the growth was -36.9% (active).

For the molecule `O=C(O)c1ccc(-n2cc(CNc3ccc(C(F)(F)F)cc3)c(-c3ccccc3)n2)cc1`, the growth is 89.2%.

On to `CC(=O)n1cc(/C=C2\N=C(c3ccc(Cl)cc3)N(c3ccc(S(=O)(=O)Nc4nccs4)cc3)C2=O)c2ccccc21`, for which the growth is 73.3%.

Regarding `C=C(C=O)[C@@H]1CC=C(C=O)CC1`, the growth was -33.2% (active).

Regarding `O=[N+]([O-])c1cccc(-c2ncc(-c3ccc(Cl)cc3Cl)[nH]2)c1`, the growth was 70.1%.

For `CC(C)CSc1nc(NN)c(C#N)c(-c2ccc(F)cc2)n1`, the growth is 94.4%.

In the case of `COc1cc2oc(-c3cccc(NC(=O)Nc4ccc5c(c4)OCO5)c3)cc(=O)c2c(OC)c1OC`, the growth is 56.8%.

With `COc1cc2c(=O)[nH]c3cc([N+](=O)[O-])ccc3c2cc1[N+](=O)[O-]`, the growth is 71.1%.

As to `Cc1cc(N2CCN(C)CC2)nc(NC2CCCC(Nc3ccnc4cc(Cl)ccc34)C2)n1` (stereo unspecified), the growth was -64.9% (active).

Take `S=C(NCCNC(=S)[S][Sn]([c]1ccccc1)([c]1ccccc1)[c]1ccccc1)[S][Sn]([c]1ccccc1)([c]1ccccc1)[c]1ccccc1`: the growth is -31% (active).

Turning to `CCOP(=O)(CCN1CCN(CCCCCOc2cc3c(cc2OC)C(=O)N2CCC[C@H]2C=N3)CC1)OCC`, the growth is 10.9%.

For the molecule `COc1cccc(/C=C2\Oc3cc(OCCN4CCCC4)ccc3C2=O)c1`, the growth is 99.6%.

For the molecule `Cc1ccc(S(=O)(=O)c2nc(-c3ccccc3)oc2S(C)=O)cc1` (stereo unspecified), the growth is -47.4% (active).

With `CCCCCCCCCCCCCCCCCN`, the growth was 95.9%.

As for `COc1ccc2c(c1)[nH]c1c(/C=C/c3ccccc3)nccc12`, the growth is 61.1%.

(Values after PubChem BioAssay (NCI).)
